Records with an inconclusive call do not appear. The source made the active and inactive calls. Rule for the calls, unless noted: active = hit-call score of the fitted dose curve at least 0.9, where 1 is the maximum; inactive = score below 0.9.
Key:
[1] = CCTE_Shafer_MEA_acute_LDH: CCTE's Lactate Dehydrogenase Assay for Cytotoxicity in the Neural Acute Assay, Shafer Lab (AID 2284086; active = hit-call score of the fitted dose curve at least 0.9, where 1 is the maximum;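 note: active means LDH release rises above DMSO vehicle level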)
Procedure, shortened: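 Medium collected from MEA wells of primary rat cortical cultures (DIV 13 or 15) immediately after 40 min chemical exposure is assayed spectrophotometrically for lactate dehydrogenase activity. Endpoint fitted in positive direction versus DMSO.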

[2] = CCTE_Shafer_MEA_dev_correlation_coefficient_mean: CCTE's Neural Network Formation Assay for Mean Correlation Coefficient, Shafer Lab (AID 2284093);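 for AC50: well mean pairwise spike train correlation integrated as AUC over recording days 5 to 12; potency fitted for loss of correlation relative to DMSO vehicle wells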
Procedure, shortened: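 Extracellular firing from rat cortical networks on 48-well MEAs, DMSO-referenced, negative fitting direction. Compound present from plating to DIV12; mean pairwise correlation per well integrated over DIV5–12 recordings by trapezoidal AUC.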

[3] = IUF_NPC1b_proliferation_BrdU_72hr: Leibniz Research Institute for Environmental Medicine (IUF) 72-hour Neural Progenitor Cell Bromodeoxyuridine (BrdU) Proliferation Assay (NPC1b) (AID 2284207)
Procedure, shortened: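 Neural progenitor spheres of human fetal origin are treated for three days; BrdU added for the last 16 h is quantified by luminescence ELISA, with DMSO as baseline and EGF/FGF omission as positive control.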

[4] = IUF_NPC1a_proliferation_area_72hr: Leibniz Research Institute for Environmental Medicine (IUF) 72-hour Neural Progenitor Cell Proliferation Area Assay (NPC1a) (AID 2284208)
Procedure: IUF_NPC1 is a cell-based, multiplexed assay that uses hNPC, a human primary neural progenitor cells, with measurements taken at 72 hours after chemical dosing in a 96-well plate. Human neural progenitor cells (hNPC) are generated from human fetal brain cortex at gestational week (GW) 16-19. Grown in suspension culture and under proliferative conditions (proliferation media and growth factors), these cells represent neural progenitor cell proliferation. In the NPC1 assay, hNPC's are exposed to the test compound for 72h. Cell proliferation is assessed as an increase in sphere area using automated phase contrast imaging and as incorporation of Bromodeoxyuridine (BrdU) during DNA synthesis using a luminescence-based cell proliferation ELISA. In parallel, the cell viability is assessed using an alamar blue viability assay and the cytotoxicity using a lactate dehydrogenase dependent membrane integrity assay.IUF_NPC1a_proliferation_area_72hr is one of 4 assay components measured from the IUF_NPC1 assay. It is designed to measure cell proliferation as assessed by an increase in sphere area over 72 h using automated phase contrast imaging.Data from the IUF_NPC1a_proliferation_area component was analyzed at the endpoint IUF_NPC1a_proliferation_area in the positive analysis fitting direction relative to DMSO as the negative control and baseline of activity. Using a type of growth reporter, gain or loss-of-signal activity can be used to understand cell proliferation effects.
After the cell expansion period, the cells are cultured for up to four weeks in which they are passaged every week. Between one to three days after passaging, depending on the size chosen for passaging, spheres at a size of 0.3 mm are used in the assay. For the assessment of neural progenitor cell proliferation, the spheres are plated in poly-Hema coated 96-well U-bottom plates filled with proliferation medium containing growth factors (EGF and FGF). One 0.25 - 0.35 mm big sphere is plated in the middle of each well. Within 3 days NPCs proliferate and grow in size. Cultivation during the test method is performed at 37C and 5% CO2 at a pH of 7.2-7.6. As a positive control, spheres are cultivated in the absence of growth factors (EGF and FGF), which dramatically reduces proliferation. Exposure starts on the plating day (day 0) and is continued over three days, without chemical renewal, until the experiment is terminated. The assay is terminated by the assessment of cell viability, cytotoxicity, and proliferation by BrdU. All endpoints are generated from the same experimental run and from each well/sphere in the 96-well plate.

[5] = IUF_NPC1_viability_72hr: Viability Assessment at 72 hours in the Leibniz Research Institute for Environmental Medicine (IUF) Neural Progenitor Cell Proliferation Assay (NPC1) (AID 2284209)
Procedure, shortened: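 Spheres of primary human neural progenitors were plated singly in proliferation medium and treated for 72 h. Mitochondrial reduction of resazurin was then measured by fluorescence and analysed against DMSO controls.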

[6] = CCTE_Mundy_HCI_Cortical_Synap_Neur_Matur_NeuriteSpotCountPerNeuriteLength: CCTE's Synaptogenesis and Neurite Maturation Assay in rat cortical cells for Neurite Spot Count per Neurite Length, Mundy Lab (AID 2284210)
Procedure, shortened: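 Neurite-associated synapse density (synaptophysin puncta per unit neurite length) is measured by fluorescence high-content imaging in rat cortical cultures treated from DIV 7 and fixed at DIV 12, with DMSO as negative control.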

[7] = CCTE_Mundy_HCI_Cortical_NOG_NeuriteCount: CCTE's Neurite Outgrowth Assay in rat cortical cells for Neurite Count, Mundy Lab (AID 2284212);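 note: cells fixed about two days after chemical exposure began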
Procedure, shortened: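 Rat cortical primary cells; compound added 2 h post-plating, 1/10 dilution of working solution. Anti-betaIII-tubulin/AF488 ICC; ArrayScan neurite count vs DMSO.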

[8] = UKN2_HCS_IMR90_neural_migration: University of Konstanz (UKN) Leist Lab Neural Crest Cell Migration Assay in human induced IMR90 Pluripotent Stem Cells (UKN2) (AID 2284204); details: actives raise or lower the signal
Procedure, shortened: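 Using a 96-well stopper format with PLO/laminin/fibronectin coating, neural crest cells from iPSC migrate in cytokine-supplemented N2-S medium; after 24 h, chemicals are applied for a further 24 h, then cells are imaged after dye staining.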

[9] = UKN4_HCS_LUHMES_neurite_outgrowth: University of Konstanz (UKN) Leist Lab Neurite Outgrowth Assay in human LUHMES cells (UKN4) (AID 2284206); details: actives raise or lower the signal
Procedure, shortened: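 Human LUHMES cells were differentiated for two days, replated and treated with chemicals for 24 h. Neurite outgrowth was quantified as calcein-stained neurite area by HCS imaging, fitted bidirectionally relative to DMSO.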

O=C1NS(=O)(=O)c2ccccc21
outcome [1]: inactive
outcome [2]: inactive
outcome [3]: inactive
outcome [4]: inactive
outcome [5]: inactive
outcome [6]: inactive
outcome [7]: inactive

CN(CCO)S(=O)(=O)C(F)(F)C(F)(F)C(F)(F)C(F)(F)C(F)(F)C(F)(F)C(F)(F)C(F)(F)F
outcome [2]: inactive

CC(=O)Nc1ccc(O)cc1
outcome [1]: inactive
outcome [2]: inactive
outcome [3]: inactive
outcome [4]: inactive
outcome [5]: inactive
outcome [6]: inactive

COC(=O)C(F)(F)C(F)(F)C(F)(F)C(F)(F)C(F)(F)F
outcome [2]: inactive

N=C(N)c1ccc(OCCCCCOc2ccc(C(=N)N)cc2)cc1
outcome [1]: inactive

O=C(CC(=O)C(F)(F)C(F)(F)C(F)(F)F)c1cccs1
AC50 [2]: 7.75 µM (active)

O=CC(F)(F)C(F)(F)C(F)(F)F
outcome [2]: inactive

FC(F)=C(F)C(F)(F)C(F)(F)C(F)(F)C(F)F
outcome [2]: inactive

O=C(F)C(F)(F)C(F)(F)C(F)(F)C(F)F
outcome [2]: inactive

O=C(CCCN1CCC(O)(c2ccc(Cl)cc2)CC1)c1ccc(F)cc1
outcome [1]: inactive
AC50 [2]: 1.74 µM (active)
outcome [8]: inactive
AC50 [9]: 13.1 µM (active)
outcome [3]: inactive
outcome [4]: inactive
outcome [5]: inactive
AC50 [6]: 50 µM (active)

O=C(O)C(F)(F)OC(F)(F)C(F)(F)OC(F)(F)C(F)(F)OC(F)(F)C(F)(F)C(F)(F)C(F)(F)F
outcome [2]: inactive

C=CC(F)(F)C(F)(F)C(F)(F)C(F)(F)F
outcome [2]: inactive
